Mdm2 MdmX PPI = inhibitors of human Mdm2-MdmX association, primary screen, cell-based, luminescence, split luciferase, SaOS-2, uHTS; actives 3% (n = 330,000); SaOS-2 split-luciferase Mdm2/MdmX complementation; AID 485346, 2010; inhibition, % at 8 µM;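 active = inhibition of at least 50% at 8 µM in the primary screen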
Target sequence (O15151 whole entry, looked up): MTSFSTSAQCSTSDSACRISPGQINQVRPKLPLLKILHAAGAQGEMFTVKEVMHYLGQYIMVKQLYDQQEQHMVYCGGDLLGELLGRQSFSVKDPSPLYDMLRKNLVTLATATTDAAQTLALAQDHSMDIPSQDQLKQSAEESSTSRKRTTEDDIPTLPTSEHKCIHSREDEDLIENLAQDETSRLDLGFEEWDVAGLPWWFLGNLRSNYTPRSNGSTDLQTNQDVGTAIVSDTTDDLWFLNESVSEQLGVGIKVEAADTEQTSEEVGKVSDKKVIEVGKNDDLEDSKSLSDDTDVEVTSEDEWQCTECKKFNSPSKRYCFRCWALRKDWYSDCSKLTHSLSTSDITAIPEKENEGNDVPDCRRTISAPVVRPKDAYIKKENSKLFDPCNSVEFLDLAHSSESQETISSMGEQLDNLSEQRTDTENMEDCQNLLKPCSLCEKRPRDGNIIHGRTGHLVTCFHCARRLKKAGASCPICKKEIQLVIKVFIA
Target sequence (Q00987 whole entry, looked up): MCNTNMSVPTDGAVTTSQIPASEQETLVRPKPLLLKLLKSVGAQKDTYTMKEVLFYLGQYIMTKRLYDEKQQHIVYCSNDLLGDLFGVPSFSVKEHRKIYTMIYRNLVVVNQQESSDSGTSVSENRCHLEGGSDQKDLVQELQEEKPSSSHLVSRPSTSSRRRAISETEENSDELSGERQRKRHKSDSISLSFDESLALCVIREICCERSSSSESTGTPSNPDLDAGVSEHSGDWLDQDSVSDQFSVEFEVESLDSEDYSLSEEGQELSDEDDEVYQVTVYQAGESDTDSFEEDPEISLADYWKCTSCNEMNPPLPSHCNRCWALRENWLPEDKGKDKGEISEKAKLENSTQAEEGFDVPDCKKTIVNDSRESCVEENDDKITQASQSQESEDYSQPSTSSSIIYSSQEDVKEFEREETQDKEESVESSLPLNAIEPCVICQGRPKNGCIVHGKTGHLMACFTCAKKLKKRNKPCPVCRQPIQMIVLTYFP
Jurkat NFkB inh = inhibitors of induced NF-kB luciferase reporter, primary screen, TCR NF-kB activation inhibitor project, cell-based, luminescence, uHTS | Jurkat, PMA/ionomycin-induced NF-kB luciferase reporter | inhibition, % at 4 µM | actives 0.53% (n = 330,000); in the data active = inhibition above about 50%
697 NFkB inh = inhibitors of PMA/ionomycin-induced NF-kB reporter, 697 cells, primary screen, B-cell NF-kB inhibitor project, cell-based, luminescence, uHTS. 697 B-cell NF-kB luciferase reporter, 16 h. actives 0.33% (n = 330,000). AID 435022, 2010. inhibition, % at 4 µM; in the data active = inhibition above about 35%
CSC inhib = cancer stem cell viability inhibitors, primary screen, luminescence; AID 2717, 2010; cancer stem cell-like cells viability; inhibition, % at 7.5 µM; actives 1.1% (n = 300,000); in the data active = inhibition above about 75%; tested in HMLE shEcad cells
Beta cell apopt = inhibitors of cytokine-induced beta cell apoptosis, primary screen, luminescence. INS-1E cytokine-induced death, ATP luminescence, 48 h; percent of positive-control rescue, neutral wells zero. protection from apoptosis, % (test concentration not listed). actives 0.8% (n = 300,000). AID 435005, 2010;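 active = Every replicate reaches about 75%, or at least half do and their mean reaches it too, limit read from the data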;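 also: 0% = cytokine-treated negative control wells and 100% = positive control rescue; higher means more ATP so stronger rescue from cytokine killing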
Gli-Sufu block = Gli-Sufu pathway antagonists, primary screen, luciferase luminescence, Sufu-KO-LIGHT cells, uHTS. actives 0.74% (n = 340,000). inhibition, % at 5 µM. AID 588413, 2011. Sufu-KO-LIGHT fibroblasts, Gli luciferase reporter luminescence;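 active = inhibition above about 55%, limit read from the data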;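 also: 0% = DMSO-treated cells and 100% = wells with medium but no cells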
Mdm2-MdmX conf = Mdm2-MdmX complex disruptors, retested hits, confirmation, luminescence, single concentration. inhibition, % at 8 µM. actives 55% (n = 10,000). Mdm2-MdmX binding, luminescent assay. AID 489028, 2010. shares compounds with Mdm2 MdmX PPI; in the data active = inhibition above about 40%
FLuc counter = full-length luciferase signal inhibition, confirmation, counter-screen for Mdm2/MdmX interaction inhibitor project, cell-based, single concentration, SaOS-2; shares compounds with Mdm2 MdmX PPI; SaOS-2 full-length luciferase counterscreen, luminescence; inhibition, % at 8 µM; actives 77% (n = 6,200);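 active = mean inhibition at 8 µM reaching about 37%, which flags the compound as non-specific, limit read from the data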;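 also: p53-null SaOS-2 cells with luciferase driven by a doxycycline-inducible promoter; compound on cells about two nights before reading with doxycycline added after day one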
An asterisk follows results filed as active; / = not tested or not shown. An excerpt weighted towards active compounds, which were near 4.5% of everything screened.

SMILES	Mdm2 MdmX PPI	Jurkat NFkB inh	697 NFkB inh	CSC inhib	Beta cell apopt	Gli-Sufu block	Mdm2-MdmX conf	FLuc counter
O=C(CN1C(=O)NC2(CCCC2)C1=O)Nc1cc(S(=O)(=O)N2CCOCC2)ccc1OCC(F)(F)F	-20	0	-17	-9	1	1	/	/
COCCCn1c(=O)/c(=C/c2ccccc2OC(F)F)s/c1=C(\C#N)C(=O)NCCOC	/	/	/	/	/	7	/	/
CCCCCc1cc(=O)oc2c(C(CCN3CCCCC3)c3cc(OC)c(OC)c(OC)c3)c(OC)cc(OC)c12 (stereo not drawn)	98*	29	-6	79*	30	11	46*	27
Cn1nc(C(=O)Nc2cccc(S(=O)(=O)N3CCCC3)c2)c2ccccc2c1=O	54*	-2	-7	/	-8	11	2	/
Cc1ccc2oc(=O)c3cc(C(=O)NCCN4CCN(C)CC4)sc3c2c1	-8	-15	-10	31	4	4	/	/
COc1cccc(OC)c1C(=O)Nc1cc(C)nn1-c1nc2ccccc2[nH]1	77*	23	25	50	31	15	54*	63*
COc1cc2c(c3ccccc13)CCCC2=O	/	/	/	/	/	-9	/	/
Cc1ccc(NC(=O)NNC(=O)Cn2nc(-c3ccccc3)c(-c3ccccc3)c(C#N)c2=O)cc1	53*	-11	-37	18	15	-15	57*	92*
CCOc1ccccc1NC(=O)CCc1nnc2ccc(N3CCC4(CC3)OCCO4)nn12	-18	2	-10	2	0	45	/	/
Cc1cc(Oc2nc3c(C)cccn3c(=O)c2/C=C(\C#N)S(=O)(=O)c2ccccc2)ccc1Cl	52*	9	19	-7	8	2	7	/
CCC(=O)c1ccc(OCC(=O)NCc2ccccc2CN2CCCC2)cc1	5	-15	-5	7	-6	-18	/	/
COc1cc(-c2nc(-c3ccc4c(c3)-c3ccccc3S4(=O)=O)c(-c3ccccc3)[nH]2)cc(OC)c1O	77*	-6	22	37	10	-1	67*	79*
CN(C)CCCN(C(=O)c1ccc2c(c1)CCCC2)c1nc2cc3c(cc2s1)OCO3	64*	0	-9	8	2	24	49*	56*
CCOC(=O)c1c(C)[nH]c(C)c1C(=O)COC(=O)/C=C/c1cccc(F)c1	/	/	/	4	1	-4	/	/
CN(C)S(=O)(=O)c1cccc(NC(=O)c2cc(-c3cccs3)nn2-c2cccc(Cl)c2)c1	50*	27	6	34	14	1	58*	65*
COc1ccc(S(=O)(=O)N2CCOC2CNC(=O)C(=O)NCc2ccc3c(c2)OCO3)cc1 (stereo not drawn)	8	5	15	-1	0	5	/	/
O=C(N/N=C/c1cc([N+](=O)[O-])ccc1N1CCNCC1)c1ccc([N+](=O)[O-])cc1	101*	-12	22	-18	0	-20	41*	32
COc1ccc(N2CC(O)=C(c3nc4ccccc4s3)C2=N)cc1	8	-34	-114	12	0	7	/	/
Cc1ccccc1Cn1cc(NC(=O)c2cc(C3CC3)on2)cn1	-32	-8	11	/	-2	-37	/	/
c1ccn2cc(-c3ccc4c(c3)OCCO4)nc2c1	50*	-88	-91	24	18	-54	28	/
CN(C)c1nc(-c2ccccc2)nc(-c2ccc(Cl)cc2)c1C#N	31	-16	-54	0	6	-77	/	/
CCOc1cc(N2CCOCC2)c(OCC)cc1NC(=O)c1nn(CC)c(=O)c2ccccc12	86*	16	15	/	36	41	49*	87*
Cc1oc(-c2ccc(Cl)cc2)nc1CN1CCCC(C(=O)NC2CC2)C1 (stereo not drawn)	10	10	-2	-16	-2	10	/	/
COc1ccccc1NS(=O)(=O)c1cc(NC(=O)c2ccccc2C)ccc1N1CCOCC1	/	/	/	/	/	5	/	/
COc1ccc(C[C@H]2CN3C(=NC[C@@H]3Cc3ccc(O)cc3)N2CCNC(=O)c2ccc(C)c(Br)c2)cc1	53*	28	-7	5	26	31	26	/
SMILES	Mdm2 MdmX PPI	Jurkat NFkB inh	697 NFkB inh	CSC inhib	Beta cell apopt	Gli-Sufu block	Mdm2-MdmX conf	FLuc counter
CCOC(=O)N1CCN(C(=O)CSc2nc3c([nH]c4ccccc43)c(=O)n2CC)CC1	22	16	21	4	-1	11	/	/
CCS(=O)(=O)c1nnnn1-c1ccccc1S(C)(=O)=O	60*	10	23	-3	-75	/	63*	34
O=C1C[C@@H]2c3c(cccc3CN1Cc1ccc(Br)cc1)C[C@@H](O)[C@H]2O	/	/	/	/	/	-7	/	/
Cn1nc(-c2ccc(OCC(=O)Nc3cccnc3)cc2)c2ccccc2c1=O	64*	12	23	6	-2	3	6	/
CC(=O)c1ccc(-c2ccc([C@H]3[C@H]4C=CC[C@@H](C)[C@@H]4C(=O)N3Cc3ccccc3)c(F)c2)cc1	56*	7	11	75*	9	-1	11	/
CCOc1ccc(C2=CSC3=NCCN23)cc1	8	-8	-1	-21	-1	18	/	/
Cc1ccc(C2C(C#N)=C(N)Oc3cc4c(cc32)OCO4)cc1 (stereo not drawn)	55*	32	-24	42	7	-25	65*	64*
CC(C)(C)c1nc2ccccc2c2nnc(SCC(=O)Nc3nccs3)n12	68*	37	-57	/	/	-1	60*	50*
O=C1N/C(=N\N=C\c2cccnc2)SC1Cc1ccc(SC(F)F)cc1 (stereo not drawn)	64*	-1	-34	99*	88*	27	72*	44*

Source: PubChem (several laboratories)
